Assay outcomes from PubChem.
Most compounds without a hit are left out; they make up all but 3.8% or so of the library.
Mtb FBA inh – inhibits M. tuberculosis FBA enzyme. inhibition, % at 1 µM. purified M. tuberculosis FBA, fluorescence read-out. P9WQA3. 360,000 tested, 2.3% active; in the data active = inhibition above about 27%
Target sequence (P9WQA3 whole entry, looked up): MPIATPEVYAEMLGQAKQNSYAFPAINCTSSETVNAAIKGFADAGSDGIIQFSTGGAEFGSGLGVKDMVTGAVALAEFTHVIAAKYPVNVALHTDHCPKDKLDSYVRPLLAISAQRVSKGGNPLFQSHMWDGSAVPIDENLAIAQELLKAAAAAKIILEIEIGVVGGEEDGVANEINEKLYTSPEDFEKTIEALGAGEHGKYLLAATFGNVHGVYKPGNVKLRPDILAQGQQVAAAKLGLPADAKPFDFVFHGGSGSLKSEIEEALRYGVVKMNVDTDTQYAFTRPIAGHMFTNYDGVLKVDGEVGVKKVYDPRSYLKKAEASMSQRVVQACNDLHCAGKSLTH
PrPC TRFRET – reduces human prion protein on the cell surface; 370,000 tested, 0.43% active; cell surface PrPC, TR-FRET read-out; P04156; inhibition, % at 13.8 µM; in the data active = inhibition above about 24%
PrP UTR inh – inhibition of PrP 5' UTR reporter expression. cell-based PrP 5' UTR mRNA reporter, plate reader. inhibition, % (no concentration beside the values). 340,000 tested, 0.35% active; in the data active = inhibition above about 52%
GDH-TPI inh – GDH-TPI coupled enzyme inhibition counter-screen; GDH-TPI coupled enzyme counterscreen, NADH absorbance; inhibition, % at 4.8 µM; 360,000 tested, 1.2% active; in the data active = inhibition above about 30%
Mtb hypoxia rep – inhibitors of hypoxia-regulated fluorescent reporter in Mycobacterium tuberculosis. 300,000 tested, 0.1% active. fluorescence inhibition, % (test concentration not listed). M. tuberculosis hypoxia-regulated fluorescent reporter, fluorescence; in the data active = fluorescence inhibition mostly above about 23%, no sharp cut-off; inactive = mostly below about 17%
Yp Topo-I inh – blocks Yersinia pestis topoisomerase I activity | activity, % at 10 µM | Y. pestis Topo-I cleavage product accumulation, plate reader | 360,000 tested, 0.064% active; in the data active = activity above about 50%, passing the limit was not always enough
Numbers stand for hits; i = inactive; nt = no result shown; + = active, no number.

SMILES	Mtb FBA inh	PrPC TRFRET	PrP UTR inh	GDH-TPI inh	Mtb hypoxia rep	Yp Topo-I inh
CCC(=Nn1nnnc1Nc1ccccc1)c1ccccc1	nt	nt	nt	nt	i	nt
O=C(COc1ccc(Cl)cc1Cl)Nc1ccc(C(=O)Nc2ccccc2C(=O)O)cc1	i	i	i	i	i	i
COc1ccccc1/C=C1\SC(=O)N(CC(=O)N(C)C2CCS(=O)(=O)C2)C1=O (stereo not drawn)	i	i	i	31.0	i	i
COC(=O)c1scc(S(=O)(=O)C(C)C)c1NN=C(C#N)C(=O)c1ccc(Cl)cc1	nt	nt	nt	nt	i	nt
O=C(CC=NOCc1c(Cl)cccc1Cl)c1ccc(Cl)cc1	nt	nt	nt	nt	i	nt
CC(C)(C)n1nnnc1C(c1ccc(F)cc1)N(Cc1ccc(F)cc1)Cc1ccco1 (stereo not drawn)	i	i	i	i	i	i
CC(=O)NC(CC(=O)NCCN1C(=O)S/C(=C\c2ccccc2)C1=O)c1ccccc1 (stereo not drawn)	i	i	i	48	i	i
O=C(O)c1ccc(C=NN2CCCCCC2)cc1	i	i	i	36	i	i
CCOc1ccccc1C=NNC(=O)c1cccc(S(=O)(=O)N(CC)CC)c1	nt	nt	nt	nt	i	nt
COC(=O)[C@@]12CCCCN1C(c1ccc(-c3cc(C(C)=O)cs3)cc1)C1C(=O)N(C)C(=O)C12 (stereo partly drawn)	nt	nt	nt	nt	i	nt
N#Cc1c(N)c(C(=O)c2ccc(Br)cc2)n2c1CCC2	i	i	i	31	nt	i
COc1ccc(C2C3=C(CCCC3=O)Nc3nc(C(F)(F)F)nn32)cc1OC (stereo not drawn)	i	i	i	i	i	i
COc1ccc(C2C(C#N)=C(C)NC3=C2C(=O)CC(C)(C)C3)c(OC)c1 (stereo not drawn)	i	nt	i	i	i	i
COC(=O)C1=C(c2ccc(C(C)=O)cc2)CC2CCC1N2C(=O)N1CCC(O)(c2ccc(Cl)cc2)CC1 (stereo not drawn)	nt	nt	nt	nt	i	nt
CCn1c(O)c(/C=C2\C=NN=C2c2ccc(C)cc2)sc1=S	i	i	i	i	i	i
O=C(Nc1cccc(S(=O)(=O)Nc2ccc(Cl)cc2)c1)c1ccc(Cl)nc1	i	29	i	i	i	i
CCCCCCCCOc1ccc(C2OC34CCCCC3C(C#N)(C#N)C2(C#N)C(=N)O4)cc1 (stereo not drawn)	50	nt	i	i	nt	i
Nc1c(-c2cccc(Cl)c2)cnn1-c1cccc(C(F)(F)F)c1	i	i	i	i	i	i
Cc1ccsc1C(=O)N/N=C/c1ccc2c(c1)OCO2	i	i	i	35.6	nt	i
COc1ccc(CN(C)CC(=O)Nc2ccccc2C(F)(F)F)c(OC)c1	i	i	i	i	i	i
CN(C(=O)NC1CCCCC1)[C@H]1C[C@H]2c3[nH]c4ccccc4c3CCN2C(=O)[C@H]1CO	151.8	i	nt	i	nt	i
CC1(C)CC(NC(=O)c2coc(=O)c(Br)c2)CC(C)(C)N1	60.4	i	i	i	i	i
C[C@H]1C(=O)[C@]23C[C@H]1CC[C@H]2[C@]1(C)[C@@H](O)CC[C@@](C)(C(=O)O)[C@H]1C[C@@H]3O	nt	i	nt	nt	nt	nt
O=C(O)CCNc1cc(N2CCN(C(=O)c3ccco3)CC2)c2noc3c2c1C(=O)c1ccccc1-3	i	i	i	i	nt	i
CC(NC(=O)/C(C#N)=C/c1ccc(C(=O)O)cc1)c1ccccc1 (stereo not drawn)	i	i	i	38	i	i
SMILES	Mtb FBA inh	PrPC TRFRET	PrP UTR inh	GDH-TPI inh	Mtb hypoxia rep	Yp Topo-I inh
CC(=O)OCC1=C(C(=O)O)N2C(=O)C(NC(=O)COc3ccc(F)cc3)C2SC1 (stereo not drawn)	i	i	i	i	37	i
O=C(N/N=C\c1ccc(Sc2ccccn2)o1)c1cccc(F)c1	i	i	i	31.4	nt	i
CN(C)c1ccc(C2Nc3ccccc3C(=O)N2CCN2CCNC2=O)cc1 (stereo not drawn)	i	i	i	i	i	i
O=[N+]([O-])c1ccc(-c2ccc(C=NO)o2)cc1	nt	nt	nt	nt	i	nt
COCCN1Cc2cc(=O)n3c([nH]c4ccccc43)c2C1=N	+	i	i	i	i	i
CCc1cc(=O)oc2c(CNC(Cc3ccccc3)C(=O)O)c(O)ccc12 (stereo not drawn)	nt	i	nt	nt	i	nt
C=C(C)COc1ccc2c(C)c(C)c(=O)oc2c1OCC(=C)C	i	i	i	i	i	i
N#CC1=C(N)n2c(s/c(=C\c3ccco3)c2=O)=C(C#N)C1c1ccco1 (stereo not drawn)	i	i	i	33	nt	i
COC(=O)CC1c2ccc(C(F)(F)F)cc2S(=O)(=O)N1Cc1ccccc1 (stereo not drawn)	nt	nt	nt	nt	i	nt
CCCOC(=O)c1c(NC(=O)C2C3C=CC(C3)C2C(=O)O)sc2c1CCC(C)C2 (stereo not drawn)	i	i	i	i	i	i
O=C(CN1C(=O)S/C(=C\c2ccccc2)C1=O)NNC(=O)c1ccccc1O	i	i	i	31	i	i
CN(C)CC(C)(C)CN=Cc1c(O)[nH]c2ccccc12	i	i	nt	35.1	i	i
CC(c1nccs1)N(C)c1nc2nonc2nc1NC1CC1 (stereo not drawn)	i	i	i	33	i	i
COc1cc(/C=C/C(=O)Nc2ccc3nc4n(c(=O)c3c2)CCCC4)cc(OC)c1OC	i	i	i	38	i	i
COc1ccccc1-c1c(C)oc2c(CN3CCN(C)CC3)c(O)ccc2c1=O	143	i	i	i	i	i
CCOc1ccccc1/C=N/Nc1ccnc(=O)[nH]1	i	i	nt	i	nt	i
CSc1ccc(/C=C(/NC(=O)c2ccco2)C(=O)NCc2ccco2)cc1	i	i	i	41	i	i
O=[N+]([O-])c1ccc2nc(-c3ccc(Cl)cc3)n(OCc3ccccc3)c2c1	i	i	i	34	i	i
CC(C)=NNc1nc(-c2ccccc2)cs1	i	i	i	i	i	i
COc1ccc(C(C#N)=Cc2ccc(NC(C)=O)cc2)cc1	i	i	i	40.4	i	i
COc1ccc2c(c1)c1ncn(CCCN3CCOCC3)c(=O)c1n2C	170.0	i	i	i	i	i
CC(=O)OC(C(O)=C(C#N)c1nc2ccccc2[nH]1)c1ccccc1 (stereo not drawn)	nt	nt	nt	nt	i	nt
c1ccc2c(c1)cc1ccc3cccc4ccc2c1c34	33.9	i	i	i	i	i
COc1ccc(C(C)=NNC(=O)CNC(=O)Cc2ccccc2)c(OC)c1	nt	nt	nt	nt	i	nt
O=c1[nH]c(NCCCO)nc2c1C1(CCCC1)Cc1ccccc1-2	183.8	i	i	i	i	i
SMILES	Mtb FBA inh	PrPC TRFRET	PrP UTR inh	GDH-TPI inh	Mtb hypoxia rep	Yp Topo-I inh
CCCCN1CC(Cc2ccccc2)C(CC(=O)NCc2ccc(OC)cc2)C1=O (stereo not drawn)	nt	nt	nt	nt	i	nt
CCN1C(=NCCOC)NC(c2ccccc2)C(C(=O)OC)C1C (stereo not drawn)	nt	nt	nt	nt	i	nt
CCOc1ccc(NC(=O)Cn2cc(C(=O)c3ccco3)c3ccccc32)cc1	i	i	i	i	i	i
CCOP(=O)(OCC)c1nc(/C=C/c2ccccc2)oc1NCc1ccc(OC)cc1	+	i	i	i	i	i
COc1cc(/C=N/NC(=O)c2ccc([N+](=O)[O-])cc2Cl)cc(Br)c1O	i	i	i	42	nt	i
CC(CC(=O)Nc1ccc2c(c1)c(=O)n(C)n2Cc1ccc(F)cc1)c1ccccc1 (stereo not drawn)	130	i	nt	i	nt	i
COc1ccc(C2CC(=O)C=C(c3cccc(Br)c3)C2)cc1 (stereo not drawn)	nt	nt	nt	nt	i	nt
O=c1cc(N=Cc2coc3cc(Br)ccc3c2=O)[nH]c(=S)[nH]1	nt	nt	nt	nt	i	nt
